In PubChem BioAssay AID651717 (Broad Institute, 2012):
The whole screen tested about 1,200 compounds, of which about 950 (79%) were called active.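 Rule for the calls: active = signal rises and fitted curve reaches 40% activity at or below the top valid tested dose, in every replicate test; inconclusive = replicate tests give mixed calls; inactive = the rest, including activity in the opposite direction.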 So high a share suggests a set chosen from earlier hits. Not all results are given here. Results with a measured potency or affinity are listed apart.

Assay: Bmi1-luciferase reporter activators in mESC, dose response, esBAF inhibitor project, mouse embryonic stem cells, cherry-pick (AID 651717);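 note: luciferase knocked into Bmi1 locus with EF-1a renilla as cell number control; rising ratio signals esBAF inhibition which derepresses Bmi1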
Conditions: firefly/renilla ratio, 24 h, active compounds read high; at 35 µM unless noted

Compound | max activity
C[C@@H]1CN([C@@H](C)CO)C(=O)c2c(c3ccccc3n2C)-c2ccccc2CO[C@H]1CN(C)C(=O)Nc1ccc2c(c1)OCO2 | -5.95% [at 1.1 µM] (inactive)
C[C@@H]1CN([C@H](C)CO)C(=O)Cc2cc(NC(=O)C3CCCCC3)ccc2O[C@H]1CN(C)C(=O)Nc1ccc2c(c1)OCO2 | 7.16% [at 1.1 µM] (inactive)
C[C@H]1CN([C@@H](C)CO)C(=O)Cc2cc(NC(=O)C3CCCCC3)ccc2O[C@@H]1CN(C)C(=O)Nc1ccc2c(c1)OCO2 | -4.16% [at 2.1 µM] (inactive)
C[C@H]1CN([C@@H](C)CO)C(=O)c2cccc(NS(=O)(=O)c3ccccc3)c2O[C@@H]1CN(C)C(=O)Nc1ccc2c(c1)OCO2 | -33.5% [at 30 µM] (inactive)
COc1ccc2nc(N(CCN(C)C)C(=O)c3ccc4ncsc4c3)sc2c1 | 43.3% [at 8 µM] (inactive)
C[C@H]1CN([C@@H](C)CO)C(=O)c2cccc(NS(=O)(=O)c3ccccc3)c2O[C@H]1CN(C)C(=O)Nc1ccc2c(c1)OCO2 | -6.71% (inactive)
COc1ccc(N(CC(=O)Nc2ccccc2C(N)=O)S(=O)(=O)c2ccc(C)c([N+](=O)[O-])c2)cc1 | 17% [at 16 µM] (inactive)
COc1ccc(NC(=O)N(C)C[C@H]2OCCCC[C@@H](C)Oc3ccc(NC(=O)Nc4ccc5c(c4)OCO5)cc3C(=O)N([C@H](C)CO)C[C@@H]2C)cc1 | 12.1% [at 8 µM] (inactive)
CCOc1ccc2nc(Cl)c(C3CC(c4ccco4)=NN3S(=O)(=O)c3ccccc3)cc2c1 (centres undefined) | 9.03% [at 1 µM] (inactive)
COC(=O)[C@H]1C[C@@]2(O)CN(S(=O)(=O)c3ccc(C)cc3)C[C@@]2(OC(=O)NCC2CCCCC2)C[C@H]1C(=O)OC | 29.2% (inactive)
CC1CCN(c2nc3ccc(C(=O)NCCCN4CCCCC4C)cc3s2)CC1 (centres undefined) | -33.5% [at 16 µM] (inactive)
C[C@@H]1CN([C@H](C)CO)C(=O)c2cc(NC(=O)Nc3ccc4c(c3)OCO4)ccc2O[C@@H](C)CCCCO[C@H]1CN(C)S(=O)(=O)c1cn(C)cn1 | 5.01% [at 1 µM] (inactive)
CC1=C(C(=O)OCc2ccccc2)C(c2ccc(Br)cc2)NC(=O)N1CCCCCC(=O)O (centres undefined) | 11.1% [at 16 µM] (inactive)
CSc1cccc(NC(=O)c2[nH]c(C)c(C(C)=O)c2C)c1 | 14.1% [at 8 µM] (inactive)
C[C@@H]1CCCCO[C@H](CN(C)C(=O)Nc2cccc3ccccc23)[C@H](C)CN([C@@H](C)CO)C(=O)c2cc(NC(=O)CCC(F)(F)F)ccc2O1 | 26.7% [at 1 µM] (inactive)
COc1ccc(-c2cc(C(=O)Nc3cc(OC)cc(C(=O)Nc4cccc(C(F)(F)F)c4)c3)[nH]n2)cc1 | 9.94% [at 4.2 µM] (inactive)
CCOC(=O)COc1c(OC)cc(Cl)cc1C1Nc2ccccc2C(=O)N1c1cccc(C)c1 (centres undefined) | 28.5% (inactive)
O=C(Nc1ccc(Cc2ccc(NC(=O)Nc3cccnc3)cc2)cc1)Nc1cccnc1 | 25.6% [at 16 µM] (inactive)
Cc1ccc(NCC(=O)N/N=C\C(Br)=C\c2ccccc2)cc1 | 8.26% [at 16 µM] (inactive)
CC=Cc1ccc2n(c1=O)C[C@@H]1[C@@H](CO)[C@H](C(=O)Nc3ccc(-c4ccccc4)cc3)N(C)[C@H]21 (mixture of isomers) | -24.6% (inactive)

Compound | max activity
CC=Cc1ccc2n(c1=O)C[C@H]1[C@H](CO)[C@@H](C(=O)Nc3ccc(-c4ccccc4)cc3)N(CC)[C@@H]21 (mixture of isomers) | 5.58% [at 0.26 µM] (inactive)
CC(=O)c1ccc(N(C(=O)Cc2c[nH]c3ccccc23)C(C(=O)NC2CCCCC2)c2cccs2)cc1 (centres undefined) | -9.23% (inactive)
Cc1ccc2c(c1)Sc1ccccc1CC2=O | 16.2% (inactive)
Cn1c(SCc2nc3ccccc3s2)nnc1-c1ccc2c(c1)OCO2 | 27.7% (inactive)
O=C1Nc2ccccc2N=C(c2ccc3c(c2)OCO3)C1N(CCc1ccccc1)C(=O)CSc1ncccn1 (centres undefined) | -16.9% (inactive)
C[C@@H]1CN([C@@H](C)CO)C(=O)c2cc(NC(=O)Nc3ccc4c(c3)OCO4)ccc2O[C@@H](C)CCCCO[C@H]1CN(C)Cc1ccncc1 | -10.2% [at 0.5 µM] (inactive)
Cc1ccc2nc(NC(=O)CCNS(=O)(=O)c3cccs3)sc2c1 | 37.2% (inactive)
CNC[C@@H]1OCCCC[C@H](C)Oc2ccc(NS(=O)(=O)c3ccc(C)cc3)cc2C(=O)N([C@H](C)CO)C[C@H]1C | -8.01% [at 1.1 µM] (inactive)
O=C1NC(Cc2ccc(O)cc2)c2nc3ccc(Br)cc3c(=O)n2-c2cc3ccccc3cc21 (centres undefined) | 6.63% [at 8 µM] (inactive)
C[C@@H]1CCCCO[C@@H](CN(C)Cc2ccncc2)[C@H](C)CN([C@@H](C)CO)C(=O)c2cc(NC(=O)Nc3ccc4c(c3)OCO4)ccc2O1 | -10.3% [at 0.5 µM] (inactive)
Cc1ccc(NC(=O)c2ccccc2F)c(NC(=O)c2ccccc2F)c1 | 39.1% [at 16 µM] (inactive)
C[C@@H]1CN([C@H](C)CO)C(=O)c2cccc(NC(=O)Nc3ccc4c(c3)OCO4)c2O[C@H]1CN(C)S(=O)(=O)c1cccs1 | 36.7% [at 1 µM] (inactive)
CN(CC(=O)Nc1ccc(Cl)c(S(=O)(=O)N(C)C)c1)Cc1ccccc1 | 16.8% [at 1 µM] (inactive)
CN1C(=O)c2cc(NC(=O)c3ccc(C#N)cc3)ccc2OC[C@H]2O[C@@H](CC(=O)NC3Cc4ccccc4C3)CC[C@@H]21 | -7.14% (inactive)
Cc1c(CC(C)C)nc(N)c(C#N)c1-c1ccccc1 | 8.97% [at 16 µM] (inactive)
CCc1ccc(C(=O)CN2C(=O)NC3(CCCCCC3)C2=O)cc1 | 32.8% (inactive)
CC1CC(C)(C)CC2(C1)NC(=O)N(CC(=O)OCC(=O)Nc1cc(S(=O)(=O)N3CCCCC3)ccc1Cl)C2=O (centres undefined) | 16.1% [at 0.5 µM] (inactive)
COc1ccc(C(=O)N2CCN(c3ccc(C(C)=O)cc3)CC2)cc1S(=O)(=O)N1CCCC1 | 26.7% [at 2.1 µM] (inactive)
COc1ccc(CCNC(=O)CSc2nc3ccsc3c(=O)n2Cc2ccccn2)cc1OC | 23.9% (inactive)
